# Compound activity from PubChem.
# Only some compounds are listed: those with a hit (about 2.9% of all), similar ones and a draw of the others.
# H9c2 protect: protects H9c2 cardiomyocytes from peroxide injury; H2O2 injury protection, ATPLite, 2 h; protection from H2O2 cell death, % at 20 µM; 0.63% of 360,000 active; AID 588492;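 active = compounds giving at least 50% protection of heart cells from peroxide-induced death in the single-dose screen, raw or plate-pattern-corrected value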
# APOBEC3A inh: blocks human APOBEC3A ssDNA deamination | P31941 | recombinant A3A, FAM/TAMRA ssDNA deamination fluorescence | inhibition, % at 20 µM | 0.41% of 330,000 active | AID 493011;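 active = at least 40% inhibition at 20 µM here, with at most 30% in a related deaminase screen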
# Target sequence (P31941 whole entry, looked up): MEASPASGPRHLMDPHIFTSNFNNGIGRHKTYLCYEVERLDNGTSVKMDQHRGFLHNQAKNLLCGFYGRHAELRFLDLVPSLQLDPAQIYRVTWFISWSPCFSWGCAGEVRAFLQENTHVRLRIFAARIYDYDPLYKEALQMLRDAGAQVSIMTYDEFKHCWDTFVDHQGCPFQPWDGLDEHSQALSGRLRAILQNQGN
# H9c2 TAG inh: reduces triacylglycerol accumulation in H9c2 cells | Nile Red lipid (TAG) fluorescence; cells loaded with 200 µM oleic acid | inhibition, % at 12.5 µM | 0.66% of 230,000 active | AID 651582;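 active = pattern-corrected inhibition of lipid staining of at least 50% with the nuclear-stain viability signal not falling by more than 50%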
# NadD inh: inhibitors of Staphylococcus aureus NadD. purified NadD enzyme, colorimetric absorbance read-out. inhibition, % at 20 µM. 0.78% of 360,000 active; in the data active = inhibition above about 26%
# A3G deaminase: blocks human APOBEC3G single-stranded DNA deamination; 0.28% of 330,000 active; recombinant A3G, ssDNA deamination FAM/TAMRA fluorescence; inhibition, % at 20 µM; Q9HC16;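 active = inhibition of at least 40% at 20 µM, with no more than 30% in the related APOBEC3A deaminase screen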
# Target sequence (Q9HC16 whole entry, looked up): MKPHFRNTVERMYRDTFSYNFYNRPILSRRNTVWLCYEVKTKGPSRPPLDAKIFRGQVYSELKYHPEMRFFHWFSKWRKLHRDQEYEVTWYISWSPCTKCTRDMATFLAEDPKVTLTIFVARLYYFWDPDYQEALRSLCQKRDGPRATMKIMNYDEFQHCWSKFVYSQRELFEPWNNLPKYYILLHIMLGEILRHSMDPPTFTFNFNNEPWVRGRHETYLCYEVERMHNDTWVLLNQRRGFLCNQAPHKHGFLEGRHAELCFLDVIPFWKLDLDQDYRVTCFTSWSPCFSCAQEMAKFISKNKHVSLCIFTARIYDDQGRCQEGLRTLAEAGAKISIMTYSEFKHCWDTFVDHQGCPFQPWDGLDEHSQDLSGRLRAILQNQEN
# PfGluPho inh: PfG6PD (Plasmodium falciparum) enzyme inhibition. 0.78% of 350,000 active. inhibition, % at 20 µM. PfGluPho enzyme, NADPH resazurin-diaphorase fluorescence. AID 504690;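 active = inhibition reaching at least a set limit at 20 µM in the primary screen, cut at about 59% in these data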
# Numbers stand for hits; . = inactive; / = no result shown.
SMILES,H9c2 protect,APOBEC3A inh,H9c2 TAG inh,NadD inh,A3G deaminase,PfGluPho inh
Cn1cc(/C=C2/SC(=O)N(CC(=O)Nc3ccc4c(c3)OCO4)C2=O)c2ccccc21,.,.,/,.,.,.
Cc1ccc(NS(=O)(=O)c2ccc(Cl)c(N=Nc3c(O)[nH]c(=O)[nH]c3=O)c2)cc1Cl,.,.,.,31,.,.
O=C1CC(/C=C/c2ccccc2)=Nc2ccccc2N1,.,.,.,.,.,.
COc1cc(OC)cc(C(=O)Nc2ccc(-n3cnnn3)c(C)c2)c1,.,.,/,.,.,.
CCCCCC(=O)Nc1cccc(C2=NOC3(C2)C[C@@H](C(N)=O)N(C(=O)Cc2ccc([N+](=O)[O-])cc2)C3)c1 (stereo partly drawn),.,.,.,.,.,.
Cc1ccc(C(=O)NS(=O)(=O)c2ccc(N=NN(C)C)cc2)cc1,.,.,.,.,.,.
O=C1Nc2ccccc2/C1=C/c1ccc([N+](=O)[O-])cc1,.,.,/,.,.,.
COc1ccc(/C=N\NC(=O)c2cc(O)c(O)c(O)c2)cc1COc1ccc(C(=O)OCC(C)C)cc1,53,.,/,60,.,.
c1ccc(-c2oc3ncnc(NCCN4CCOCC4)c3c2-c2ccccc2)cc1,52.6,.,/,.,.,.
Cc1cccc(NC(=O)CN2C(=O)N/C(=C/c3cc(C)n(C(C)C)c3C)C2=O)c1,.,.,/,34.1,.,.
O=C1Nc2ccccc2C1=NN1CCCCCC1,.,/,.,.,/,.
COc1ccc(-c2cc(C(=O)Nc3ccccc3N3CCOCC3)c3ccccc3n2)cc1OC,62,.,.,.,.,.
CCCN1C(=O)/C(=C/c2c(N3CCNC(=O)C3CC(=O)OCC)nc3c(C)cccn3c2=O)SC1=S (stereo not drawn),63.4,.,.,.,.,59.9
C=CCOc1c(Br)cc(CNc2ccc(NC(=O)CCC)cc2)cc1OCC,.,.,/,.,.,.
O=C(O)CN1C(=O)/C(=C\c2cn(-c3ccccc3)nc2-c2ccccc2)SC1=S,.,.,/,31,.,.
O=C(Nc1cccnc1)c1ccc(N2CCOCC2)c([N+](=O)[O-])c1,.,.,.,.,.,.
Cc1ccc2oc(=O)c3cc(C(=O)N4CCN(C)CC4)sc3c2c1,.,.,.,.,.,.
O=C1/C(=C\c2ccc(O)cc2)SC(=S)N1c1cccnc1,.,.,/,31.5,.,.
Cc1ccc(C(C(=O)NCc2ccccc2)N(Cc2cccs2)C(=O)c2ccc3c(c2)OCCO3)cc1 (stereo not drawn),55.8,.,.,.,.,.
CC(=O)OCCCNc1cc(Sc2ccc(C)cc2)c2nonc2c1[N+](=O)[O-],.,.,/,.,.,.
COC1=C(N)C(=O)c2nc(-c3nc(C(=O)O)c(C)c(-c4ccc(OC)c(OC)c4O)c3N)ccc2C1=O,/,.,/,/,.,93
CC(=O)Nc1c(C#N)c(-c2ccccc2)c(C#N)c(=O)n1-c1ccc(C)cc1,.,/,.,.,/,/
Cn1c(=O)cc(OCC(=O)NCCCN2CCN(c3cccc(Cl)c3)CC2)c2ccccc21,64.4,.,.,.,.,.
CCOc1ccc(/C=C2/SC(=O)NC2=S)cc1,.,.,/,.,.,.
CCOC(=O)c1ccccc1OCc1cc(/C=N/NC(=O)c2cccnc2)ccc1OC,55,.,.,.,.,.
SMILES,H9c2 protect,APOBEC3A inh,H9c2 TAG inh,NadD inh,A3G deaminase,PfGluPho inh
O=C(C[n+]1ccccc1)N/N=C/c1cccs1,.,.,.,.,.,.
CCOCCCNC(=O)CCC(=O)NNc1nc2ccccc2c2nc(-c3ccccc3)nn12,53.7,.,/,.,.,.
Nc1c(C(=O)NCC2CCCO2)c2nc3ccccc3nc2n1-c1ccccc1 (stereo not drawn),55.0,.,.,.,.,.
COc1ccc(OC)c(C(=O)NC(CC(N)=O)c2ccc(NC(C)C)c([N+](=O)[O-])c2)c1 (stereo not drawn),.,.,.,.,.,.
Cc1ccc(NC(=O)CN2C(=O)S/C(=C\c3cc(Cl)c(OCC(=O)O)c(Cl)c3)C2=O)cc1,.,.,/,28,.,.
CCN(CC)S(=O)(=O)c1ccc(N2CCOCC2)c(NC(=O)c2cc(-c3ccccn3)nc3ccccc23)c1,52,/,.,.,/,.
Cc1cccc(NC(=O)CSCC(=O)Nc2cc(S(=O)(=O)N3CCOCC3)ccc2OC(C)C)c1,.,.,.,.,.,.
COc1ccc(CNC(=O)C(c2cccs2)N(Cc2ccco2)C(=O)Cc2cccs2)cc1 (stereo not drawn),63.1,.,.,.,.,.
CCOC(=O)[C@]12CCCC=C1N(Cc1cccc3ccccc13)C(=O)[C@H](CC(=O)NCc1ccc(OC)c(OC)c1)C2,/,/,/,.,/,/
O=c1c2ccccc2nc(-c2ccc(Cl)c(Cl)c2)n1O,63,.,.,.,.,.
Cc1nc(-c2ccc(O)c(O)c2)cs1,61,.,.,.,.,.
CN(C)CCNC(=O)c1cccc2nc3c(ccc4ccccc43)nc12,.,/,51,.,/,.
CC(C)c1ccc2[nH]c(O)c(N=NC(=O)c3cccc(S(=O)(=O)Nc4ccc(Cl)cc4)c3)c2c1,.,.,.,37.1,.,.
CN(C(=O)Cn1nc(C(=O)O)c2ccccc2c1=O)C1(C#N)CCCCC1,57,.,.,.,.,.
O=C(NNC(=O)c1ncc(Cl)c(Cl)c1Cl)c1ccc(F)cc1,78,.,.,.,.,.
O=C(Nc1scc(-c2ccccc2)c1C(=O)O)c1ccccc1Cl,.,.,/,.,.,.
CCn1cc([N+](=O)[O-])c(C(=O)N2N=C(c3ccc4ccccc4c3)CC2c2ccccc2O)n1 (stereo not drawn),.,.,71.1,.,.,.
O=C(NCc1ccccc1Br)C1CCCO1 (stereo not drawn),.,.,.,.,.,.
Cc1ccc(NC(=O)COC(=O)CCOc2ccccc2C)cc1,.,.,.,.,.,.
CC(=NNC(=O)c1ccc(NS(=O)(=O)c2cccs2)cc1)c1ccc(OCC(N)=O)cc1,.,.,.,.,.,.
COC(=O)C1=C(C(=O)OC)[C@]2([C@H]3CCCCN[C@@H](Cc4ccccc4)C(=O)N3Cc3ccccc3)C=C[C@H]1O2,.,.,/,.,.,.
Cc1cccc(NC(=O)c2cc(-c3ccco3)nc3ccccc23)n1,61,.,.,.,.,.
O=C(O)C1Nc2c(O)cccc2C2C=CCC12 (stereo not drawn),.,.,/,40.4,.,.
COc1ccc(C2=NN(c3nc(-c4ccc(CNC(C)=O)cc4)cs3)C(c3ccco3)C2)cc1 (stereo not drawn),.,.,/,.,.,.
Cc1nn(-c2ccccc2)c(Cl)c1C(=O)N(C)c1nc(-c2ccc(F)cc2)cs1,/,.,/,/,.,/
Cc1cccc2sc(NC(=O)CCNS(=O)(=O)c3cccs3)nc12,.,.,64.9,.,.,.
Cc1c2c(=O)n(-c3nc4ccccc4s3)nc-2cc(O)n1Cc1ccccc1,.,/,.,42,/,.
COc1ccc(OC)c(C2CC(=O)N3CN(c4cccc(Cl)c4C)CSC3=C2C#N)c1 (stereo not drawn),.,.,.,31.6,.,83.0
Cc1ccc(Cl)cc1NS(=O)(=O)c1ccccc1,.,/,.,.,/,.
COc1cc(/C=c2\s/c(=C(/C#N)C(=O)N3CCCC3)n(-c3ccccc3)c2=O)ccc1O,58.2,.,.,.,.,.
